# Results as given in PubChem BioAssay (NCATS).
# Records with an inconclusive call do not appear. Where a call stands in place of a potency, no number is given. A number with no mark means an inactive call. The source made the active and inactive calls. Unless noted, the call rests on the fitted dose curve; in most records, active means well fitted curve in the direction sought with a large enough effect; inconclusive means small, poorly fitted or top-dose-only effect, or another doubt; inactive means no such curve, though single readings can be large; an effect the other way counts as inactive or inconclusive.
# Legend:
# [1] = target: Voltage-gated inwardly rectifying potassium channel KCNH2 (Homo sapiens) (UniProt Q12809); test: qHTS Assay for Small Molecule Inhibitors of the Human hERG Channel Activity (AID 588834);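 further: lower thallium flux fluorescence means stronger hERG block; nearly all actives have a fitted effect of over 50% in size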; further: potency means the concentration at half of the fitted maximal effect
# Voltage-gated inwardly rectifying potassium channel KCNH2 (Homo sapiens), sequence (Q12809 whole entry, looked up): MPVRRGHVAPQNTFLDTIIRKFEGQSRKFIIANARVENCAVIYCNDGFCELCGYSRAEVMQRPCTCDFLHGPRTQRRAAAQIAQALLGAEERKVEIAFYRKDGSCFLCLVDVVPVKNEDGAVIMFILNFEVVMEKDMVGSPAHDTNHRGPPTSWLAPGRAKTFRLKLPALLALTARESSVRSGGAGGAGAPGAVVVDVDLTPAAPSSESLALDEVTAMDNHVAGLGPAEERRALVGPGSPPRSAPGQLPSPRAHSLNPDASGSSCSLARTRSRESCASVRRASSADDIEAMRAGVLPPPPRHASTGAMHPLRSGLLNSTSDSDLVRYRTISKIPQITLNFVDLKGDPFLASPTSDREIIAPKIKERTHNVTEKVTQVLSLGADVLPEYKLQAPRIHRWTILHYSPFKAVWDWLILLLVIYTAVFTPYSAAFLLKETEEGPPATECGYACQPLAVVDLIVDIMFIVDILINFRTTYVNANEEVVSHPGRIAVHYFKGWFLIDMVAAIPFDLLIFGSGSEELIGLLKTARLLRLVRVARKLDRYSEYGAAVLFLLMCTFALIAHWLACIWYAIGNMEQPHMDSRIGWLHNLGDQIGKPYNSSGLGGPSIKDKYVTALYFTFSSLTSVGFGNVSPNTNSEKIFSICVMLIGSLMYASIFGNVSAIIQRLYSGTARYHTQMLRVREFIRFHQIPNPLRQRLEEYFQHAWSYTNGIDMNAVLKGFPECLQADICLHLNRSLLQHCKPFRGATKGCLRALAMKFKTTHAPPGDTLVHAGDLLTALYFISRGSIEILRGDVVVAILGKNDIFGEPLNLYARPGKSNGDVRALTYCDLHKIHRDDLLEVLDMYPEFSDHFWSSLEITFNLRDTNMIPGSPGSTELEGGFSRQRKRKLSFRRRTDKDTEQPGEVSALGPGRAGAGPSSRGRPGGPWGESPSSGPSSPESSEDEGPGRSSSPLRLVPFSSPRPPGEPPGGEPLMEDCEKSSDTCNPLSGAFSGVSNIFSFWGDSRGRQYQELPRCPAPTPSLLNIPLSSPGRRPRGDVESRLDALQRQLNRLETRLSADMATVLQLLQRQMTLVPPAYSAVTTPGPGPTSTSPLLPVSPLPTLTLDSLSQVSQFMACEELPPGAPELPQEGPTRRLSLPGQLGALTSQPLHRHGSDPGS
# Outline: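 U2OS cells BacMam-transduced with hERG, 2000 cells/well, compound ~10 min at 37 °C before stimulation buffer. FluxOR thallium flux fluorescence read kinetically on FDSS; decrease indicates block; AC50 from Hill fits.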
# [2] = target: Luciferin 4-monooxygenase (Photinus pyralis) (UniProt P08659); test: Biochemical firefly luciferase enzyme assay for NPC (AID 624030); further: nearly all actives have a fitted effect of over 70% in size; further: potency means the concentration at half of the fitted maximal effect
# Luciferin 4-monooxygenase (Photinus pyralis), sequence (P08659 whole entry, looked up): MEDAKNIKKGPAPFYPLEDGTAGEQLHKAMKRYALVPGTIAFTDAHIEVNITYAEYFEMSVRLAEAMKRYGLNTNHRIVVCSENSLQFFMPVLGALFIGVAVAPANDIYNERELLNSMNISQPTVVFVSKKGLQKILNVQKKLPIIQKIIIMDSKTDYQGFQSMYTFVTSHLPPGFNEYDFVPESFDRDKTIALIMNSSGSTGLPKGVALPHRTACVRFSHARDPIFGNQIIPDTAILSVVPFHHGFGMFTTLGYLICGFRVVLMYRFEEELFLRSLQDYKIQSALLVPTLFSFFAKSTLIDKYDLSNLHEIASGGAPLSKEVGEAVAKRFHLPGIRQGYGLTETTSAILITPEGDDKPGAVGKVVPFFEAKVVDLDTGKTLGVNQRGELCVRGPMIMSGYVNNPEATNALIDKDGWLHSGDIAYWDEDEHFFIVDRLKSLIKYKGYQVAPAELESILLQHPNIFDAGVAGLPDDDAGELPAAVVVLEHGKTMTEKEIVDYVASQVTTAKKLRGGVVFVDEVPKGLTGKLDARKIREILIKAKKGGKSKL
# Outline: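 Counter-screen for direct inhibition of the luciferase enzyme by approved-drug library compounds, run at 10 nM enzyme in 50 mM Tris acetate (final). Luminescence was read within 5 min of enzyme-buffer addition and normalized to PTC124 versus DMSO (0%).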
# [3] = S16 Schwann cell viability assay (CellTiter-Glo assay) (AID 624031); further: nearly all actives have a fitted effect of over 70% in size; further: potency means the concentration at half of the fitted maximal effect
# Outline: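 Native S16 rat Schwann cells in DMEM/10% FBS without phenol red were incubated overnight, then exposed to compounds for 24 h at 37 °C/5% CO2. Viability was read as ATP luminescence (CellTiter-Glo), normalized to no-cell wells and DMSO (0%).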
# [4] = S16 Schwann cell PMP22 intronic element firefly luciferase assay (AID 624032); further: nearly all actives have a fitted effect of over 30% in size; further: potency means the concentration at half of the fitted maximal effect
# Outline: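 Rat S16 Schwann cells stably carrying a PMP22 intronic element-driven Fluc reporter were seeded overnight, then exposed to compounds for 24 h at 37 °C. Luminescence was normalized to PTC124 (positive control) and DMSO (0% activity).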
# [5] = S16 Schwann cell PMP22 intronic element beta-lactamase assay (AID 624044; calls by dose curve; further: nearly all actives have a fitted effect of over 15% in size); conditions: S16 rat Schwann cells, PMP22 element beta-lactamase FRET, 24 h; ratio activity, negative = inhibition: at 38.3 µM (top of the series) unless noted
# Outline: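 Rat S16 Schwann cells with beta-Lac driven by a PMP22 intronic element, compound-treated 24 h at 37 °C. LiveBLAzer FRET B/G read: 460 nm normalized to potassium clavulanate vs DMSO; 535 nm FRET as viability; concentration-effect curves classified.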
Compound,Potency [1],Potency [2],Potency [3],Potency [4],"ratio activity, negative = inhibition [5]"
C[C@H](CCC(=O)O)[C@H]1CC[C@H]2[C@@H]3CC[C@@H]4C[C@H](O)CC[C@]4(C)[C@H]3C[C@H](O)[C@]12C,inactive,inactive,inactive,inactive,1.95%
O=C(CCCN1CCC(C(=O)c2ccc(F)cc2)CC1)c1ccc(F)cc1,0.0891 µM (active),inactive,inactive,inactive,-12.9%
O=C(O)C1=C(CSc2nnnn2CS(=O)(=O)O)CS[C@@H]2[C@H](NC(=O)[C@H](O)c3ccccc3)C(=O)N12,inactive,inactive,inactive,inactive,
CC(=O)Nc1c(I)c(C(=O)O)c(I)c(N(C)C(C)=O)c1I,inactive,inactive,inactive,inactive,11.6%
CCc1ccc(S(=O)(=O)O)cc1,inactive,inactive,inactive,inactive,-9.66%
CC(=O)[O][Al][O]C(C)=O,inactive,inactive,inactive,inactive,0.413%
CC(=O)Nc1ccc(OC(=O)c2ccccc2O)cc1,inactive,25.6 µM (active),inactive,inactive,1.52%
CC(=O)c1ccc2c(c1)N(CCCN1CCN(CCO)CC1)c1ccccc1S2,7.08 µM (active),inactive,28.7 µM (active),16.1 µM (active),-15.1%
C=Cc1ccc(S(=O)(=O)O)cc1,inactive,inactive,inactive,inactive,-7.16%
CSCCC(N)C(=O)O (centres undefined),inactive,inactive,inactive,inactive,5.55%
O=C(NNCS(=O)(=O)O)c1ccncc1,inactive,inactive,inactive,inactive,-19.9% (active)
Cn1c(=O)c2c(ncn2CCOC(=O)C(C)(C)Oc2ccc(Cl)cc2)n(C)c1=O,inactive,inactive,inactive,32.2 µM (active),-5.21%
CCN(CC)CCOC(=O)c1cccnc1,inactive,inactive,inactive,inactive,2.66%
O=C(O)COc1ccc(CCNS(=O)(=O)c2ccccc2)s1,inactive,inactive,inactive,inactive,-0.95%
O=C(NCCNCC(O)COc1ccc(O)cc1)N1CCOCC1 (centres undefined),inactive,inactive,inactive,inactive,1.92%
C/C(=C\C(=O)OCCCCCCCCC(=O)O)C[C@@H]1OC[C@H](C[C@@H]2O[C@H]2[C@@H](C)[C@H](C)O)[C@@H](O)[C@H]1O,inactive,inactive,inactive,inactive,0.0634%
CNC(=O)OCc1cccc(COC(=O)NC)n1,inactive,inactive,inactive,inactive,-18.3%
CC(CNC(=O)c1cccnc1)NC(=O)c1cccnc1 (centres undefined),inactive,inactive,inactive,inactive,0%
CC1CC(OC(=O)C(O)c2ccccc2)CC(C)(C)C1 (centres undefined),inactive,inactive,inactive,inactive,-3.78%
C[N+]1(C)[C@@H]2CC(OC(=O)C(O)(c3cccs3)c3cccs3)C[C@H]1[C@@H]1O[C@@H]12 (some centres undefined),inactive,inactive,inactive,inactive,-1.55%
[O]=[Bi][O]C(=O)[O][Bi]=[O],inactive,inactive,inactive,inactive,-4.42%
CNC(=O)c1c(I)c(C(=O)NCC(=O)Nc2c(I)c(C(=O)O)c(I)c(C(=O)NCCO)c2I)c(I)c(N(C)C(C)=O)c1I,inactive,inactive,inactive,inactive,5.89%
O=C(O)/C=C/C(=O)Nc1ccc(S(=O)(=O)Nc2nccs2)cc1,inactive,inactive,inactive,inactive,1.33%
CC(C)C1=CC2=CC[C@@H]3[C@](C)(CCC[C@@]3(C)C(=O)O)[C@H]2CC1,inactive,inactive,inactive,inactive,-5.72%
COc1ccc2nc(NC(=O)Nc3ccccc3)sc2c1,inactive,0.721 µM (active),inactive,inactive,-14.6%
CC/C=C\C/C=C\C/C=C\C/C=C\C/C=C\CCCC(=O)O,inactive,inactive,inactive,inactive,1.33%
CCN(CC)CCOc1ccccc1OC,inactive,inactive,inactive,inactive,-7.82%
CC(/C=C/C=C(\C)C(=O)O[C@@H]1O[C@H](CO[C@@H]2O[C@H](CO)[C@@H](O)[C@H](O)[C@H]2O)[C@@H](O)[C@H](O)[C@H]1O)=C\C=C\C=C(C)\C=C\C=C(/C)C(=O)O[C@@H]1O[C@H](CO[C@@H]2O[C@H](CO)[C@@H](O)[C@H](O)[C@H]2O)[C@@H](O)[C@H](O)[C@H]1O,inactive,inactive,inactive,inactive,3.54%
